Z-score and composite z-score data for ten compounds are collected here from PubChem BioAssay.

The nature of assay [1]: optical density shifts of acrAB sulA E. coli – strain DRC41, OD650, 48 h, E. coli filamentation inducer project, primary screen (AID 1152).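 Further: E. coli MC1000 strain DRC41 lacking acrAB efflux pump and sulA.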 Conditions: higher = more signal, called active from +8 up or from −8 down.
Assay [2] is described as follows: probe aLefty1 binding on compound microarray – biochemical, small-molecule microarray, 635/667 nm fluorescence, primary screen (AID 1153).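 Further: score merges spot fluorescence with signal-to-noise ratio from the scanned slide images.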 Conditions: higher = more signal.
Assay [3] can be described thus: plasmodial surface anion channel blockers, osmotic lysis – cell-based, P. falciparum Indochina, OD700, 1 h, primary screen (AID 1154). Conditions: P. falciparum Indochina infected RBC osmotic lysis, higher = more signal, called active from +8 up or from −8 down.
The nature of assay [4]: plasmodial surface anion channel blockers, osmotic lysis – cell-based, P. falciparum Indochina, OD700, 2 h, primary screen (AID 1155).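 Further: lysis reports solute entry through the parasite surface anion channel PSAC.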 The following applies: P. falciparum Indochina infected erythrocytes, higher = more signal, called active from +8 up or from −8 down.
A short description of assay [5]: changes in parasitized red cell lysis, either direction – P. falciparum Indochina, OD700, 3 h, PSAC antagonist project, primary screen (AID 1156). Conditions: P. falciparum-infected erythrocytes, osmotic lysis, higher = more signal, called active from +8 up or from −8 down.
The nature of assay [6]: plasmodial surface anion channel blockers, osmotic lysis – cell-based, P. falciparum Indochina, OD700, 18 h, primary screen (AID 1157). Conditions: P. falciparum Indochina infected erythrocytes, osmotic lysis OD700, 18 h; higher = more signal, called active from +8 up or from −8 down.
Assay [7] is described as follows: S6 kinase pathway phospho-S6 level changes – cell-based, A549, cytoblot, luminescence, serum-stimulated, primary screen (AID 1158).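 Further: serum-stimulated A549 lung adenocarcinoma cells; signal is phosphorylated S6 detected by cytoblot immunostaining with HRP secondary.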 The following applies: 5 h, higher = more signal.
The target of assay [8] is NADPH oxidase 2 (Homo sapiens) (UniProt P04839). In words: compounds shifting NOX2 Amplex Red fluorescence – cell-based, HEK293-NOX2, PMA-stimulated, NOX inhibitor project, primary screen (AID 1159). Further: test concentration not given here. The following applies: 45 min, higher = more signal, called active from +8 up or from −8 down.
The target in assay [9] is NADPH oxidase 4 (Homo sapiens) (UniProt Q9NPH5). In words: compounds shifting NOX4 Amplex Red fluorescence – cell-based, HEK293-NOX4, tetracycline-induced, NOX inhibitor project, primary screen (AID 1160). Conditions: HEK293-NOX4, Amplex Red H2O2 fluorescence, 45 min; higher = more signal, called active from +8 up or from −8 down.
The target in assay [10] is NADPH oxidase 5 (Homo sapiens) (UniProt Q96PH1). In words: compounds shifting NOX5 Amplex Red fluorescence – cell-based, HEK293-NOX5, NOX inhibitor project, primary screen (AID 1161). Conditions: HEK293-NOX5, ionomycin, 45 min, higher = more signal.

Active and inactive are the calls of the source.

Sequence of NADPH oxidase 5 (Homo sapiens) (Q96PH1 whole entry, looked up): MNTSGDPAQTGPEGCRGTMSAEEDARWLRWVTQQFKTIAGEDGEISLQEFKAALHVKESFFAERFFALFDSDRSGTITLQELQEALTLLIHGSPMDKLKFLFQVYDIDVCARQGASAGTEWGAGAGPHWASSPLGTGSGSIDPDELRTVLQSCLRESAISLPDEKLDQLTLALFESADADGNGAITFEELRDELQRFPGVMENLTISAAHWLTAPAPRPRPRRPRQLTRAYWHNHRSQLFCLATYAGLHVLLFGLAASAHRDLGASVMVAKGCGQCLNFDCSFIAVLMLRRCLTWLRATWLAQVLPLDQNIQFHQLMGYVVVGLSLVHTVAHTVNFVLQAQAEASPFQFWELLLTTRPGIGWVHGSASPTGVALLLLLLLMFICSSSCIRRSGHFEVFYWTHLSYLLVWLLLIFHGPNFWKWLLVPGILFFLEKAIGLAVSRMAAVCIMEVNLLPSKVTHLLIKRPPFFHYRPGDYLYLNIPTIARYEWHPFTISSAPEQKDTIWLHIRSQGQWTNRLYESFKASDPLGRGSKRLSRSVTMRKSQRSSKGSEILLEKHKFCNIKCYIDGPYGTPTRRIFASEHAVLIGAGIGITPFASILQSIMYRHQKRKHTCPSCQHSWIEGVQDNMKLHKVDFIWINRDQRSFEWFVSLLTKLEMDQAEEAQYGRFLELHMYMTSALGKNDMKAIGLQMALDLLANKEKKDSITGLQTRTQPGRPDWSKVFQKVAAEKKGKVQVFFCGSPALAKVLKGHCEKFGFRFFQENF
Sequence of NADPH oxidase 2 (Homo sapiens) (P04839 whole entry, looked up): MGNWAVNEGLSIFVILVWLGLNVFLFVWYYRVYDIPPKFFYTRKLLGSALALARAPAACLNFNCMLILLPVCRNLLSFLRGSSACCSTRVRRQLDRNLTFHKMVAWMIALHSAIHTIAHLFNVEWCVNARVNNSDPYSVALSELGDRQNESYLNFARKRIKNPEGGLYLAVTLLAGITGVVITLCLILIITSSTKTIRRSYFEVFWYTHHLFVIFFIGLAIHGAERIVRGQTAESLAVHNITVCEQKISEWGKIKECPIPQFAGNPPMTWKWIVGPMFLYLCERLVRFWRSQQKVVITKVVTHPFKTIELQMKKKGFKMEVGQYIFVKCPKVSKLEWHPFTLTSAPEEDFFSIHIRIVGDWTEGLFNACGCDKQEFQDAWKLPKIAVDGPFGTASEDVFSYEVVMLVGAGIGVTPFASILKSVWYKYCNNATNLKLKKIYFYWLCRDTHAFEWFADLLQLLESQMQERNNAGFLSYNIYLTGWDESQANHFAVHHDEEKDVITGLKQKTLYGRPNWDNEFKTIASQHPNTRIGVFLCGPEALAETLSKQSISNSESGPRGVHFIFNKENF
Sequence of NADPH oxidase 4 (Homo sapiens) (Q9NPH5 whole entry, looked up): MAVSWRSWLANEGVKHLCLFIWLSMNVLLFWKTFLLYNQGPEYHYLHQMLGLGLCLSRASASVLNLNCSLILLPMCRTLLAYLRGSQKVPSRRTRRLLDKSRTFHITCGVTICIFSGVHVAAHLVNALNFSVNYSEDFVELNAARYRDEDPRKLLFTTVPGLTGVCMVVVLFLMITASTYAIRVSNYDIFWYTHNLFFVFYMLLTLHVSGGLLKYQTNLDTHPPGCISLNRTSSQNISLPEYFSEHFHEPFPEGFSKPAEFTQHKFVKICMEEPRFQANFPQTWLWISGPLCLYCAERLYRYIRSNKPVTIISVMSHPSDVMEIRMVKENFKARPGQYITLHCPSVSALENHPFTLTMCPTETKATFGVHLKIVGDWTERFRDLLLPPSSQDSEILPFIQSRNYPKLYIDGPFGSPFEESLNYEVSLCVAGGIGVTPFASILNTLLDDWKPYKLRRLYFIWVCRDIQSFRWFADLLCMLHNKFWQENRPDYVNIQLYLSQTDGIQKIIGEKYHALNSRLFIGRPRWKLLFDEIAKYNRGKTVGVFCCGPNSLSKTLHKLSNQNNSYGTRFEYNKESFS

With `CC(C)N1C(=O)c2ccccc2[C@](C)(C(=O)NCCCN(C)C)[C@@H]1c1ccc(CO)cc1`, the z-score is 0.0259 (inactive) in [1]; 2.5 (inactive) in assay [3]; 0.347 (inactive) in assay [4]; 0.766 (inactive) in assay [5]; 0.4 (inactive) in [6]; 0.564 in assay [7]. Also, the z-score was 0.288 (inactive) in assay [8], 0.893 (inactive) in assay [9] and 1.15 in [10]. Also, in assay [2], the composite z-score was found to be 0.0201.

As to `COCCn1c(C(=O)N2CCCC2)cc2c1C[C@H]1CN(C(=O)c3ccccc3)[C@@](Cc3ccc(OC)cc3)(C(=O)OC)[C@@H]21`, the z-score in assay [1] was 0.223 (inactive); in assay [3], 2.9 (inactive); in [4], -0.51 (inactive); in [5], -0.778 (inactive); in assay [6], -1.96 (inactive); in [7], 2.69. Further, the values for the z-score in [8], in assay [9] and in [10] were 0.121 (inactive), 0.435 (inactive) and -4.54, respectively. The composite z-score in [2] amounted to 1.15.

For `CC(C)C[C@@H]1NC(=O)[C@@H]2C[C@H](C(=O)NCCCCN(C)C)[C@H](c3ccc(O)cc3)N2C1=O`, the z-score in assay [1] is -0.0654 (inactive); in assay [3], -0.202 (inactive); in assay [4] it was -0.241 (inactive); in [5] it was -0.689 (inactive); in assay [6], -0.189 (inactive); in [7], 0.0488. For the same compound, the results for the z-score in [8], in assay [9] and in [10] were -0.298 (inactive), 0.167 (inactive) and 0.21, respectively. Besides, the composite z-score in assay [2] was -0.0655.

As to `CC(C)[C@H]1COC(=O)N1C(=O)[C@H]1[C@@H](c2ccccc2)N(c2ccccc2)O[C@@H]1C`, the z-score in assay [1] was 1.46 (inactive); in [3] it was 0.744 (inactive); in assay [4] it was 0.233 (inactive); in assay [5], -0.648 (inactive); in [6], 0.206 (inactive); in assay [7] it was 0.958. The z-score was -0.515 (inactive) in assay [8], -0.138 (inactive) in assay [9] and -2.5 in assay [10]. In assay [2], this compound came in with a composite z-score of -0.147.

Consider `COCCCNC(=O)[C@@]1(C)c2ccccc2C(=O)N(Cc2ccccc2)[C@H]1c1ccc(CO)cc1`, for which the z-score in assay [1] was -0.0509 (inactive); in assay [3] it was 2.68 (inactive); in assay [4], 0.179 (inactive); in assay [5], 2.67 (inactive); in [6], -0.487 (inactive); in [7] it was 2.82. The z-score in assay [8] was -1.63 (inactive); in assay [9], -2.44 (inactive); in [10] it was -2.66. The compound further showed a composite z-score in [2] of 0.114.

As to `O=C1OCCC/C=C\[C@H]2OC34C=CCN(CCN5CCOCC5)C(=O)[C@H]3N(CCO)C(=O)[C@@H]4C12` (stereo not given in full), the z-score in assay [1] is 0.216 (inactive); in [3] it was 0.588 (inactive); in assay [4], 0.921 (inactive); in assay [5], 0.723 (inactive); in [6] it was 0.382 (inactive); in assay [7], -0.364. Further, the z-score in [8] is 0.61 (inactive); in [9] it was -0.342 (inactive); in assay [10], 0.494. For the same compound, the composite z-score in assay [2] was -0.231.

For `CN1C(=O)C2C(C1=O)C1C=C(c3ccc(CO)cc3)C2C(C2CC2)N1Cc1cc2c(cc1Br)OCO2` (stereo not given), the z-score is -0.515 (inactive) in assay [1]; 19.5 (active) in assay [3]; 3.1 (inactive) in [4]; 1.2 (inactive) in [5]; -0.898 (inactive) in assay [6]; 1.05 in assay [7]. Also, the z-score in [8] is -1.18 (inactive); in [9] it was -1.04 (inactive); in assay [10], -0.488. Further, the composite z-score in assay [2] was determined as 0.464.

Turning to `C=CCCN(CC#C[C@H]1Oc2ccccc2S(=O)(=O)N2CCC[C@@H]12)S(=O)(=O)c1ccc(C)cc1`, the z-score is -1.88 (inactive) in assay [1]; 3.75 (inactive) in assay [3]; 0.451 (inactive) in assay [4]; 0.123 (inactive) in assay [5]; 0.182 (inactive) in [6]; -0.23 in assay [7]. Moreover, the figures for the z-score in assay [8], in [9] and in assay [10] were 0.744 (inactive), -1.54 (inactive) and -0.909, respectively. The composite z-score in assay [2] was 0.0443.

For `O=C1OCC=C[C@H]2OC34C=CCN(c5ccc(Cl)cc5)C(=O)[C@H]3N(CCCO)C(=O)[C@@H]4[C@@H]12` (stereo not given in full), the z-score in [1] is 0.657 (inactive); in [3], 0.204 (inactive); in assay [4] it was -0.531 (inactive); in [5], -0.172 (inactive); in assay [6], -1.41 (inactive); in assay [7], 0.808. The z-score in assay [8] was 0.846 (inactive); in [9], -0.895 (inactive); in assay [10], 2.6. In addition, the composite z-score in assay [2] is -0.128.

For `[N-]=[N+]=NCc1ccccc1C[C@]1(C(=O)NCC(O)CO)COC(c2ccc(OCCCO)cc2)=N1` (stereo not given in full), the z-score was 0.896 (inactive) in [1]; 24.8 (active) in [3]; 10.2 (active) in assay [4]; 3.96 (inactive) in [5]; 0.91 (inactive) in assay [6]; -0.0894 in assay [7]. The results for the z-score in assay [8], in assay [9] and in assay [10] were -2.99 (inactive), -0.28 (inactive) and -2.11, respectively. In addition, the composite z-score in [2] was determined as 0.746.
